Common to all, as to assay: PBM; 200 nM protein, PBS
Details in all cases: dsDNA, one strand shown

Experiment [1] concerns the target NKX2-5 (Homo sapiens, UniProt P52952 125-210, R139K).
Experiment [2] concerns the target HOXA4 (Homo sapiens, UniProt Q00056 201-287, W262R).
Experiment [3] addresses PRRX1 (Homo sapiens, UniProt P54821 80-166, F113S).
The target of experiment [4] is HOXA4 (Homo sapiens, UniProt Q00056 201-287, R217L).
The target in experiment [5] is T1, NKX2-6 (Homo sapiens, UniProt A6NCS4 118-204).
T1 sequence: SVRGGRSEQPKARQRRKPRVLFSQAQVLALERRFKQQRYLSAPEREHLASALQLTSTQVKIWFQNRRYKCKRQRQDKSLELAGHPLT

The target in experiment [6] is HOXA4 (Homo sapiens, UniProt Q00056 201-287).
Sequence of HOXA4 (Homo sapiens, UniProt Q00056 201-287) (Q00056 201-287): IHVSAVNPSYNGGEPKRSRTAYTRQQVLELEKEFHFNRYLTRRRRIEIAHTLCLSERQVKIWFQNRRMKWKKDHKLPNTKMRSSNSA
Experiment [7] has as its target T2, NKX2-6 (Homo sapiens, UniProt A6NCS4 118-204, F151L).
T2 sequence: T1 sequence with F34L

The target of experiment [8] is HOXA4 (Homo sapiens, UniProt Q00056 201-287, W262F).
Sequence of HOXA4 (Homo sapiens, UniProt Q00056 201-287, W262F) (Q00056 201-287 W262F): as the sequence (Q00056 201-287) above, with W62F counted along it
The target in experiment [9] is PRRX1 (Homo sapiens, UniProt P54821 80-166).
Sequence of PRRX1 (Homo sapiens, UniProt P54821 80-166) (P54821 80-166): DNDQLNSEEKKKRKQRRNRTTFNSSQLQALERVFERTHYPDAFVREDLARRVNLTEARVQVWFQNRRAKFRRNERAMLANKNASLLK
Experiment [10] has as its target NKX2-5 (Homo sapiens, UniProt P52952 125-210).
Experiment [11] addresses T3, SIX6 (Homo sapiens, UniProt O95475 114-200, L167I).
T3 sequence: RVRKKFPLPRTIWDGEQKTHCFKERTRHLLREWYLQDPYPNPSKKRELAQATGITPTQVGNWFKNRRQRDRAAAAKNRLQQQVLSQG

In experiment [12] the target is T4, SIX6 (Homo sapiens, UniProt O95475 114-200, L143V).
T4 sequence: T3 sequence with L30V, I54L

In experiment [13] the target is T5, SIX6 (Homo sapiens, UniProt O95475 114-200, H141N).
T5 sequence: T3 sequence with H28N, I54L

The target of experiment [14] is T6, SIX6 (Homo sapiens, UniProt O95475 114-200, T165P).
T6 sequence: T3 sequence with T52P, I54L

For experiment [15], the target named is T7, SIX6 (Homo sapiens, UniProt O95475 114-200, L167M).
T7 sequence: T3 sequence with I54M

Experiment [16] deals with T8, SIX6 (Homo sapiens, UniProt O95475 114-200, L143M).
T8 sequence: T3 sequence with L30M, I54L

Experiment [17] concerns the target T9, SIX6 (Homo sapiens, UniProt O95475 114-200, L143I).
T9 sequence: T3 sequence with L30I, I54L

In experiment [18] the target is T10, SIX6 (Homo sapiens, UniProt O95475 114-200, T165G).
T10 sequence: T3 sequence with T52G, I54L

In experiment [19] the target is T11, SIX6 (Homo sapiens, UniProt O95475 114-200, T139Q).
T11 sequence: T3 sequence with T26Q, I54L

The target of experiment [20] is T12, SIX6 (Homo sapiens, UniProt O95475 114-200, T165A).
T12 sequence: T3 sequence with T52A, I54L

The target of experiment [21] is T13, SIX6 (Homo sapiens, UniProt O95475 114-200, L167V).
T13 sequence: T3 sequence with I54V

For experiment [22], the target named is T14, SIX6 (Homo sapiens, UniProt O95475 114-200).
T14 sequence: T3 sequence with I54L

For experiment [23], the target named is T15, SIX6 (Homo sapiens, UniProt O95475 114-200, T165I).
T15 sequence: T3 sequence with T52I, I54L

Experiment [24] has as its target T16, NKX2-4 (Homo sapiens, UniProt Q9H2Z4 175-261, T231S).
T16 sequence: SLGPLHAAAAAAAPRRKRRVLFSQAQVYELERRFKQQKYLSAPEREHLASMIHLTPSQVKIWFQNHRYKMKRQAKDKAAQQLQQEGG

Experiment [25] has as its target T17, NKX2-6 (Homo sapiens, UniProt A6NCS4 118-204, R150C).
T17 sequence: T1 sequence with R33C

The target in experiment [26] is T18, NKX2-4 (Homo sapiens, UniProt Q9H2Z4 175-261, R246Q).
T18 sequence: T16 sequence with S57T, R72Q

The target in experiment [27] is NKX3-2 (Homo sapiens, UniProt P78367 192-278, P234S).
Sequence of NKX3-2 (Homo sapiens, UniProt P78367 192-278, P234S) (P78367 192-278 P234S): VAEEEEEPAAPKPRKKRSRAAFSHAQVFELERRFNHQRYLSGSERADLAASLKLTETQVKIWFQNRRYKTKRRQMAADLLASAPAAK
Experiment [28] deals with NKX3-2 (Homo sapiens, UniProt P78367 192-278).
Sequence of NKX3-2 (Homo sapiens, UniProt P78367 192-278) (P78367 192-278): as the sequence (P78367 192-278 P234S) above, with S43P counted along it
Experiment [29] concerns the target T19, PAX4 (Homo sapiens, UniProt O43316 9-242, R200K).
T19 sequence: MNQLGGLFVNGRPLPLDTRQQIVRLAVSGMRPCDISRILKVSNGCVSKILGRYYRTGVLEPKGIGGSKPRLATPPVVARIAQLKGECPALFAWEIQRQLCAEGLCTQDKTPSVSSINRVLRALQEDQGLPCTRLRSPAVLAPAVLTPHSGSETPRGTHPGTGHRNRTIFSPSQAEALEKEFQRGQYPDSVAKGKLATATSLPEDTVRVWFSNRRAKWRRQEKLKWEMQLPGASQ

In experiment [30] the target is T20, PAX4 (Homo sapiens, UniProt O43316 9-242).
T20 sequence: T19 sequence with K192R

The target of experiment [31] is ALX3 (Homo sapiens, UniProt O95076 139-225, N203Q).
Sequence of ALX3 (Homo sapiens, UniProt O95076 139-225, N203Q) (O95076 139-225 N203Q): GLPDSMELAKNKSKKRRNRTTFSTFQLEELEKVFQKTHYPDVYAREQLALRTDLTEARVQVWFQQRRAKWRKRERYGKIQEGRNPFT
The target of experiment [32] is T21, PAX4 (Homo sapiens, UniProt O43316 9-242, R200Q).
T21 sequence: T19 sequence with K192Q

The target of experiment [33] is T22, PAX4 (Homo sapiens, UniProt O43316 9-242, F177V).
T22 sequence: T19 sequence with F169V, K192R

In experiment [34] the target is ALX3 (Homo sapiens, UniProt O95076 139-225).
Sequence of ALX3 (Homo sapiens, UniProt O95076 139-225) (O95076 139-225): as the sequence (O95076 139-225 N203Q) above, with Q65N counted along it
Experiment [35] concerns the target T23, PAX4 (Homo sapiens, UniProt O43316 9-242, F177Y).
T23 sequence: T19 sequence with F169Y, K192R

For experiment [36], the target named is ALX3 (Homo sapiens, UniProt O95076 139-225, L168Q).
Sequence of ALX3 (Homo sapiens, UniProt O95076 139-225, L168Q) (O95076 139-225 L168Q): as the sequence (O95076 139-225 N203Q) above, with L30Q, Q65N counted along it
In experiment [37] the target is ALX3 (Homo sapiens, UniProt O95076 139-225, L168V).
Sequence of ALX3 (Homo sapiens, UniProt O95076 139-225, L168V) (O95076 139-225 L168V): as the sequence (O95076 139-225 N203Q) above, with L30V, Q65N counted along it
Experiment [38] concerns the target T24, PAX4 (Homo sapiens, UniProt O43316 9-242, R227W).
T24 sequence: T19 sequence with K192R, R219W

Experiment [39] concerns the target ALX3 (Homo sapiens, UniProt O95076 139-225, N203S).

Numbering of substitutions follows the chain as printed.

Sequence of NKX2-5 (Homo sapiens, UniProt P52952 125-210, R139K) (P52952 125-210 R139K): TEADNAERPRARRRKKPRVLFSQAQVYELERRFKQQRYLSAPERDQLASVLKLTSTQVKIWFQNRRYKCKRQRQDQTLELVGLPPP
Sequence of NKX2-5 (Homo sapiens, UniProt P52952 125-210) (P52952 125-210): as the sequence (P52952 125-210 R139K) above, with K15R counted along it
Sequence of ALX3 (Homo sapiens, UniProt O95076 139-225, N203S) (O95076 139-225 N203S): as the sequence (O95076 139-225 N203Q) above, with Q65S counted along it
Sequence of HOXA4 (Homo sapiens, UniProt Q00056 201-287, R217L) (Q00056 201-287 R217L): as the sequence (Q00056 201-287) above, with R17L counted along it
Sequence of PRRX1 (Homo sapiens, UniProt P54821 80-166, F113S) (P54821 80-166 F113S): as the sequence (P54821 80-166) above, with F34S counted along it
Sequence of HOXA4 (Homo sapiens, UniProt Q00056 201-287, W262R) (Q00056 201-287 W262R): as the sequence (Q00056 201-287) above, with W62R counted along it

Take GTCTAGAC: the binding signal in [1] is 9.21 upbm affinity estimate (log intensity, higher = more binding, comparable within an allelic series); in experiment [2], 9.98 upbm affinity estimate (log intensity, higher = more binding, comparable within an allelic series); in experiment [3], 9.59 upbm affinity estimate (log intensity, higher = more binding, comparable within an allelic series); in [4] it was 10.1 upbm affinity estimate (log intensity, higher = more binding, comparable within an allelic series); in [5], 10.1 upbm affinity estimate (log intensity, higher = more binding, comparable within an allelic series); in experiment [6], 9.99 upbm affinity estimate (log intensity, higher = more binding, comparable within an allelic series). In addition, the binding signal in experiment [7] is 9.52 upbm affinity estimate (log intensity, higher = more binding, comparable within an allelic series); in [8] it was 10 upbm affinity estimate (log intensity, higher = more binding, comparable within an allelic series); in experiment [9], 9.88 upbm affinity estimate (log intensity, higher = more binding, comparable within an allelic series); in experiment [10], 9.52 upbm affinity estimate (log intensity, higher = more binding, comparable within an allelic series).
As to GCGGCCCA, the binding signal in experiment [1] was 8.95 upbm affinity estimate (log intensity, higher = more binding, comparable within an allelic series); in experiment [11], 8.92 upbm affinity estimate (log intensity, higher = more binding, comparable within an allelic series); in experiment [12], 8.97 upbm affinity estimate (log intensity, higher = more binding, comparable within an allelic series); in [13], 8.91 upbm affinity estimate (log intensity, higher = more binding, comparable within an allelic series); in [14] it was 9.19 upbm affinity estimate (log intensity, higher = more binding, comparable within an allelic series); in experiment [15], 8.93 upbm affinity estimate (log intensity, higher = more binding, comparable within an allelic series). The binding signal in experiment [16] was 8.95 upbm affinity estimate (log intensity, higher = more binding, comparable within an allelic series); in [17] it was 8.94 upbm affinity estimate (log intensity, higher = more binding, comparable within an allelic series); in experiment [18], 8.87 upbm affinity estimate (log intensity, higher = more binding, comparable within an allelic series); in experiment [19] it was 8.74 upbm affinity estimate (log intensity, higher = more binding, comparable within an allelic series); in [20], 8.92 upbm affinity estimate (log intensity, higher = more binding, comparable within an allelic series); in experiment [21], 8.8 upbm affinity estimate (log intensity, higher = more binding, comparable within an allelic series). In addition, the binding signal is 8.92 upbm affinity estimate (log intensity, higher = more binding, comparable within an allelic series) in experiment [22]; 8.91 upbm affinity estimate (log intensity, higher = more binding, comparable within an allelic series) in experiment [23]; 8.97 upbm affinity estimate (log intensity, higher = more binding, comparable within an allelic series) in experiment [10].
With GACACTTA, the binding signal is 12.7 upbm affinity estimate (log intensity, higher = more binding, comparable within an allelic series) in experiment [1]; 12.8 upbm affinity estimate (log intensity, higher = more binding, comparable within an allelic series) in experiment [24]; 11.8 upbm affinity estimate (log intensity, higher = more binding, comparable within an allelic series) in experiment [25]; 13.6 upbm affinity estimate (log intensity, higher = more binding, comparable within an allelic series) in [5]; 12.9 upbm affinity estimate (log intensity, higher = more binding, comparable within an allelic series) in experiment [26]; 11.1 upbm affinity estimate (log intensity, higher = more binding, comparable within an allelic series) in experiment [7]. Besides, the binding signal in experiment [27] is 12.8 upbm affinity estimate (log intensity, higher = more binding, comparable within an allelic series); in experiment [10], 12.6 upbm affinity estimate (log intensity, higher = more binding, comparable within an allelic series); in experiment [28], 12.9 upbm affinity estimate (log intensity, higher = more binding, comparable within an allelic series).
For GCTGGGCC, the binding signal in experiment [1] is 8.63 upbm affinity estimate (log intensity, higher = more binding, comparable within an allelic series); in [29], 9.06 upbm affinity estimate (log intensity, higher = more binding, comparable within an allelic series); in [30], 9.06 upbm affinity estimate (log intensity, higher = more binding, comparable within an allelic series); in experiment [31], 7.66 upbm affinity estimate (log intensity, higher = more binding, comparable within an allelic series); in experiment [32], 9.13 upbm affinity estimate (log intensity, higher = more binding, comparable within an allelic series); in [33] it was 8.94 upbm affinity estimate (log intensity, higher = more binding, comparable within an allelic series). Further, the binding signal is 7.62 upbm affinity estimate (log intensity, higher = more binding, comparable within an allelic series) in experiment [34]; 9.03 upbm affinity estimate (log intensity, higher = more binding, comparable within an allelic series) in experiment [35]; 7.58 upbm affinity estimate (log intensity, higher = more binding, comparable within an allelic series) in experiment [36]; 7.61 upbm affinity estimate (log intensity, higher = more binding, comparable within an allelic series) in experiment [37]; 9.05 upbm affinity estimate (log intensity, higher = more binding, comparable within an allelic series) in [38]; 7.64 upbm affinity estimate (log intensity, higher = more binding, comparable within an allelic series) in [39]. For the same sequence, the binding signal in experiment [10] was 8.61 upbm affinity estimate (log intensity, higher = more binding, comparable within an allelic series).
Turning to CCCCTGCG, the binding signal is 8.68 upbm affinity estimate (log intensity, higher = more binding, comparable within an allelic series) in experiment [1]; 8.92 upbm affinity estimate (log intensity, higher = more binding, comparable within an allelic series) in experiment [11]; 8.67 upbm affinity estimate (log intensity, higher = more binding, comparable within an allelic series) in [12]; 8.89 upbm affinity estimate (log intensity, higher = more binding, comparable within an allelic series) in [13]; 8.67 upbm affinity estimate (log intensity, higher = more binding, comparable within an allelic series) in [14]; 8.87 upbm affinity estimate (log intensity, higher = more binding, comparable within an allelic series) in experiment [15]. Besides, the binding signal in experiment [16] was 8.77 upbm affinity estimate (log intensity, higher = more binding, comparable within an allelic series); in [17], 8.85 upbm affinity estimate (log intensity, higher = more binding, comparable within an allelic series); in [18], 8.87 upbm affinity estimate (log intensity, higher = more binding, comparable within an allelic series); in [19], 8.92 upbm affinity estimate (log intensity, higher = more binding, comparable within an allelic series); in experiment [31], 7.65 upbm affinity estimate (log intensity, higher = more binding, comparable within an allelic series); in experiment [20], 8.91 upbm affinity estimate (log intensity, higher = more binding, comparable within an allelic series). The binding signal in [21] is 8.9 upbm affinity estimate (log intensity, higher = more binding, comparable within an allelic series); in [34], 7.85 upbm affinity estimate (log intensity, higher = more binding, comparable within an allelic series); in experiment [22], 8.87 upbm affinity estimate (log intensity, higher = more binding, comparable within an allelic series); in experiment [36], 7.61 upbm affinity estimate (log intensity, higher = more binding, comparable within an allelic series); in experiment [23], 8.84 upbm affinity estimate (log intensity, higher = more binding, comparable within an allelic series); in [37] it was 7.71 upbm affinity estimate (log intensity, higher = more binding, comparable within an allelic series). Moreover, the binding signal in experiment [39] was 7.66 upbm affinity estimate (log intensity, higher = more binding, comparable within an allelic series); in [10], 8.4 upbm affinity estimate (log intensity, higher = more binding, comparable within an allelic series).
